Records with an inconclusive call do not appear. Entries that show only a call come without a potency. Calls of active or inactive are those of the source. Calls come from the whole dose curve; as a rule, active = well fitted inhibition curve with a large enough effect; inconclusive = small, poorly fitted or top-dose-only effect; inactive = no such curve, though single readings can be large or run the other way.

Sequence of Rap guanine nucleotide exchange factor 3 (Homo sapiens) (O95398 whole entry, looked up): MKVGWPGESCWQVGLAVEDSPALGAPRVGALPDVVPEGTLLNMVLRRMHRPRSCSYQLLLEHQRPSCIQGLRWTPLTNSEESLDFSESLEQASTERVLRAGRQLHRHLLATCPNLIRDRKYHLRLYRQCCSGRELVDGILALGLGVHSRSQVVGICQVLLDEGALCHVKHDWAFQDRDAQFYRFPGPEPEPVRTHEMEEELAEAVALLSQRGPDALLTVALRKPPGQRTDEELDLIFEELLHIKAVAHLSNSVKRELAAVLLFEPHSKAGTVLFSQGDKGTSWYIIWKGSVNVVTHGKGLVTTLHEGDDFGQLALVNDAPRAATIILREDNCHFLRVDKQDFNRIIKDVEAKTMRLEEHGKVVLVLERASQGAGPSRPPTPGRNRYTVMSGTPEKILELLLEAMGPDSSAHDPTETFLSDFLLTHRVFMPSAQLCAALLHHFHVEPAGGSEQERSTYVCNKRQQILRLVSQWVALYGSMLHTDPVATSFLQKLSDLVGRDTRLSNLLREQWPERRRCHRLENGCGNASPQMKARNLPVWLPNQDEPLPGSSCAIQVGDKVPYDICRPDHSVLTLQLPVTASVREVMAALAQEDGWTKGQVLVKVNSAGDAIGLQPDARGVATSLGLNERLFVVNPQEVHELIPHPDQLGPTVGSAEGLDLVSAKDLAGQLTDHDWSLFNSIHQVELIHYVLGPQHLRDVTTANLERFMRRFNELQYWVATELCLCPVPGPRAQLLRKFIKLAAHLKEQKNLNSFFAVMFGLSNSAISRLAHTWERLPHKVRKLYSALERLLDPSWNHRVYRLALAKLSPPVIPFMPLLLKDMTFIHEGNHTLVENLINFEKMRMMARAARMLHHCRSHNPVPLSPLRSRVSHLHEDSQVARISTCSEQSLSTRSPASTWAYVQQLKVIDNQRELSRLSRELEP

This assay concerns the target Rap guanine nucleotide exchange factor 3 (Homo sapiens) (UniProt O95398). Put plainly: Confirmatory qHTS for antagonist of cAMP-regulated guanine nucleotide exchange factor 3 (EPAC1) (AID 1645880). Note: nearly all actives have a fitted effect of over 55% in size. Conditions: EPAC1 Rap1B-BODIPY-GDP exchange, fluorescence; activity, negative = inhibition: at 115 µM (top of the series). Put shortly:
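Nucleotide exchange uses 100 nM EPAC1, 250 nM RAP1B-BODIPY-GDP and 50 uM GDP, with compounds in a concentration-titration series. After 5 min at room temperature, fluorescence (480 nm ex/540 nm em) is read every 5 min for 30 min. Data are normalized to control ATA and DMSO.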
Regarding `COC(=O)c1ccc2nc(-c3ccc(F)cc3)c(Cc3ccccc3)n2c1`, the Potency result is “inactive”. To `O=C(c1noc2c1CCc1ccccc1-2)N1CCCc2ccccc21` belongs “inactive”; to `CC1CN(c2nc(-c3ccccc3)nc3ccccc23)CC(C)O1` (stereo not drawn), “inactive”. To `C=C1SC(Nc2c(C)cc(C)cc2C)=NC12CCCCC2` belongs “inactive”. To `Cc1ccc(-c2nn3cnnc3c3ccccc23)cc1C` belongs “inactive”; to `COc1ccccc1C1CC(=O)Oc2cc(C)c(Cl)c(C)c21` (stereo not drawn), “inactive”; to `CC1CN(c2nc3ccccc3cc2-c2ccccc2)CC(C)O1` (stereo not drawn), “inactive”.

For `Cc1cc2nc3c(=O)n(C)c(=O)n(C)c3nc2cc1N=CN(C)C`, the Potency entry is “inactive”. For the compound `COc1ccc(N2C(=O)[C@H]3CCC=C[C@H]3[C@@H]2c2ccccc2Br)cc1`, the Potency entry is “inactive”. In the case of `COC(=O)c1ccc2nc(-c3ccc(F)cc3)c(CC3CCCCC3)n2c1`, the Potency entry was “inactive”. To `CCOC(=O)C1Oc2ccccc2C(c2ccc(C)cc2)=C1C(=O)OC` (stereo not drawn) belongs “inactive”. On to `C=CCOc1ccc(/C=N/NC(C)=O)cc1OCC`, for which the Potency entry is “inactive”. Take `CC(OC(=O)c1ccccc1Oc1ccccc1)C(=O)NC1CC1` (stereo not drawn): the Potency result was “inactive”. In the case of `COc1ccccc1-c1oc2ccccc2c1-c1ccc2c(c1)OCO2`, the Potency entry was “inactive”. To `COc1cc(C)c(S(=O)(=O)N2CCCC2)cc1C(C)C` belongs “inactive”; to `C=C[C@]1(C)C[C@@H](OC(=O)CSCCN(CC)CC)[C@]2(C)C(C)CC[C@]3(CCC(=O)[C@H]32)[C@@H](C)[C@@H]1O` (stereo partly drawn), “inactive”. To `Cn1c(=O)c(C#N)c(-c2ccc(F)cc2)c2cc(C(=O)c3cc(Cl)cc(Cl)c3O)cnc21` belongs “inactive”; to `CCCC(CNC(C)=O)(C1=CCCCC1)c1ccccc1` (stereo not drawn), “inactive”.

The values are drawn from PubChem BioAssay (NCATS).
